Measured values: the supplement of paper PMC12350171
Counter-ions that a name gives are not always drawn. Values without a mark were called inactive.

Assays:
Conditions in all cases: 20 µM
[1] = tested on: Salmonella enterica typhimurium; assay: growth AUC normalised to DMSO control (fraction of control); higher = less growth inhibition, active = hit call of the paper
How it was run: (§1)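 Pathogens were passaged twice under anaerobic conditions, then inoculated into pre-reduced mGAM plates at a starting OD578 of 0.01, with compound at 20 μM and 1% DMSO, and sealed with breathable membranes. For Haemophilus parainfluenzae, the medium was supplemented with hemin and NAD. OD578 was read every hour for 24 h in three biological replicates. Growth-curve AUC was calculated by the trapezoidal rule up to the exponential-to-stationary transition and normalised to DMSO controls on the same plate.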

[2] = tested on: Shigella flexneri; assay: as above
How it was run: as §1

[3] = tested on: Vibrio cholerae; assay: as above
How it was run: as §1

[4] = tested on: Yersinia pseudotuberculosis; assay: as above
How it was run: as §1

[5] = tested on: P. vulgatus RND KO; assay: growth AUC normalised to DMSO control (median) (fraction of control); higher = less growth inhibition, active = hit call of the paper
How it was run: (§2)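 After two overnight anaerobic passages, strains were inoculated at OD578 0.01 into mGAM in 96-well plates containing approved-drug library compounds at 20 μM and 1% DMSO. Growth was followed by reading OD578 hourly for 24 h within an anaerobic incubator. Area under the curve, taken by the trapezoidal rule up to the start of stationary phase, was normalised to same-plate vehicle wells, and the median of three biological replicates is listed.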

[6] = tested on: P. vulgatus WT; assay: as above
How it was run: as §2

[7] = tested on: S. enterica typhimurium WT; assay: as above
How it was run: as §2

[8] = tested on: S. enterica typhimurium tolC KO; assay: as above
How it was run: as §2
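Throughout, for growth AUC normalised to DMSO control (median): active when median AUC fell below 0.1.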

SMILES | growth AUC normalised to DMSO control [1] | growth AUC normalised to DMSO control [2] | growth AUC normalised to DMSO control [3] | growth AUC normalised to DMSO control [4] | growth AUC normalised to DMSO control [5] | growth AUC normalised to DMSO control [6] | growth AUC normalised to DMSO control [7] | growth AUC normalised to DMSO control [8]
NC[C@H]1O[C@H](O[C@H]2[C@H](O[C@@H]3O[C@H](CO)[C@@H](O)[C@H]3O)[C@@H](O)[C@H](N)C[C@@H]2N)[C@H](N)[C@@H](O)[C@@H]1O [Ribostamycin sulfate salt] | 0.981 | 0.918 | 0.974 | 0.995 | 0.988 | 0.986 | 0.98 | 0.99
O=C(OCCOCCO)c1ccccc1Nc1cccc(C(F)(F)F)c1 [Etofenamate] | 1.01 | 0.979 | 0.977 | 0.991 | 0.832 | 0.909 | 1 | 0.858
CCC1(c2ccccc2)NC(=O)N(C)C1=O (stereo not given) [Mephenytoin] | 1.01 | 0.997 | 1.02 | 1.01 | 1 | 1.03 | 1 | 1
CC(=O)O[C@H]1C[C@@H]2CC[C@@H]3[C@H](CC[C@@]4(C)[C@H]3C[C@H]([N+]3(C)CCCCC3)[C@@H]4OC(C)=O)[C@@]2(C)C[C@@H]1N1CCCCC1 [Vecuronium bromide] | 1.01 | 0.979 | 1.01 | 1.02 | 0.955 | 0.998 | 1 | 1
COCCOC(=O)C1=C(C)NC(C)=C(C(=O)OC/C=C/c2ccccc2)C1c1cccc([N+](=O)[O-])c1 (stereo not given) [Cilnidipine] | 1.01 | 1.01 | 1.03 | 0.976 | 0.989 | 0.98 | 1.01 | 1.01
C[C@H](O)C(=O)Nc1c(I)c(C(=O)NC(CO)CO)c(I)c(C(=O)NC(CO)CO)c1I [Iopamidol] | 1.03 | 1.08 | 1.07 | 1.03 | 1.08 | 1.08 | 1.01 | 1.01
COc1ccc(C(=O)c2ccccc2O)c(O)c1 [Dioxybenzone] | 0.977 | 0.983 | 0.909 | 0.982 | 0.981 | 1.01 | 0.993 | 0.951
CCCCOc1ccc(C(=O)CCN2CCCCC2)cc1 [Dyclonine hydrochloride] | 0.985 | 0.963 | 0.913 | 0.979 | 1 | 1.01 | 0.996 | 0.986
O=C(O)c1ccccc1Nc1cccc(C(F)(F)F)c1 [Flufenamic acid] | 0.992 | 0.963 | 0.906 | 0.981 | 0.833 | 0.849 | 1.01 | 0.968
CC(CN(C)C)CN1c2ccccc2CCc2ccccc21 (stereo not given) [Trimipramine maleate salt] | 1 | 1.05 | 1.07 | 1.01 | 1.06 | 1.03 | 1.02 | 0.963
NCCCCCC(=O)O [Aminocaproic acid] | 0.999 | 1.06 | 1.07 | 1.02 | 1.07 | 1.1 | 1.02 | 1
CC1=C(/C=C/C(C)=C/C=C/C(C)=C/C(=O)O)C(C)(C)CCC1 [Retinoic acid] | 1 | 0.994 | 1 | 0.998 | 0.996 | 0.992 | 1 | 0.993
CN1CCCN=C1/C=C/c1cccc(O)c1 [Oxantel pamoate] | 1.01 | 1.02 | 1.05 | 1.02 | 1.01 | 0.992 | 1.01 | 1.01
CC(C)(Oc1ccc(Cl)cc1)C(=O)O [Clofibric acid] | 0.995 | 1 | 0.986 | 0.996 | 0.998 | 1.01 | 0.996 | 1
CC(=O)Nc1ccc(OCC(O)CNC(C)C)cc1 (stereo not given) [Practolol] | 1 | 1.03 | 1.02 | 1.01 | 1.02 | 1.06 | 1.02 | 1.02
Cc1cnc(C(=O)O)c[n+]1[O-] [Acipimox] | 0.983 | 1 | 0.982 | 0.969 | 1 | 0.994 | 1.01 | 0.992
CCC(Cc1c(I)cc(I)c(N)c1I)C(=O)O (stereo not given) [Iopanoic acid] | 1.01 | 1.01 | 1.01 | 0.989 | 0.999 | 1 | 1.01 | 0.987
CNCCC=C1c2ccccc2CCc2ccccc21 [Nortriptyline hydrochloride] | 0.998 | 0.991 | 0.937 | 0.992 | 0.99 | 1.01 | 1 | 0.971
CC(=O)N[C@@H](CS)C(=O)O [Acetylcysteine] | 1.03 | 1.06 | 1.05 | 1.04 | 1.07 | 1.06 | 1.01 | 0.991
COc1ccc2cc(CCC(C)=O)ccc2c1 [Nabumetone] | 1.03 | 0.998 | 0.929 | 0.999 | 0.99 | 1 | 1 | 0.963
C#C[C@]1(O)CC[C@H]2[C@@H]3CCC4=Cc5oncc5C[C@]4(C)[C@H]3CC[C@@]21C [Danazol] | 0.994 | 0.971 | 0.991 | 0.954 | 0.982 | 0.992 | 1 | 0.983
O=C(O)/C=C/c1ccc(Cn2ccnc2)cc1 [Ozagrel hydrochloride] | 1.02 | 1.02 | 0.995 | 1.01 | 1.02 | 1.05 | 1 | 1
CC[C@H]1OC(=O)[C@H](C)[C@@H](O[C@H]2C[C@@](C)(OC)[C@@H](O)[C@H](C)O2)[C@H](C)[C@@H](O[C@@H]2O[C@H](C)C[C@H](N(C)C)[C@H]2O)[C@](C)(O)C[C@@H](C)CN(C)[C@H](C)[C@@H](O)[C@]1(C)O [Azithromycin] | 0.0316 (active) | 0.0334 (active) | 0.0396 (active) | 0.0337 (active) | 0.0189 (active) | 0.0116 (active) | 0.0218 (active) | 0.00733 (active)
COC(=O)[C@@H]1[C@H]2C[C@H]3c4[nH]c5ccccc5c4CCN3C[C@@H]2CC[C@@H]1O [Yohimbine hydrochloride] | 0.984 | 0.958 | 0.969 | 1 | 0.984 | 1.01 | 1 | 1
Nc1nc(Cl)nc2c1ncn2[C@H]1C[C@H](O)[C@@H](CO)O1 [Cladribine] | 0.985 | 0.949 | 0.982 | 1 | 1.01 | 1.02 | 0.915 | 0.911
C[C@]12CC[C@H]3[C@@H](CCC4=CC(=O)CC[C@@]43C)[C@@H]1CC[C@@H]2C(=O)CO [Deoxycorticosterone] | 1 | 1.03 | 1.03 | 1.03 | 1.07 | 1.07 | 1 | 0.933
CC1(C)O[C@@H]2[C@@H](CO[C@@]3(COS(N)(=O)=O)OC(C)(C)O[C@@H]23)O1 [Topiramate] | 0.985 | 1.02 | 1.02 | 1.01 | 0.961 | 0.967 | 0.996 | 0.992
O=C1OCCN1/N=C/c1ccc([N+](=O)[O-])o1 [Furazolidone] | 0.391 (active) | 0.0191 (active) | 0.0449 (active) | 0.842 (active) | 0.0122 (active) | 0.00859 (active) | 0.459 | 0.609
C[C@]12C=CC(=O)C=C1CC[C@@H]1[C@@H]2[C@@H](O)C[C@@]2(C)[C@H]1CC[C@]2(O)C(=O)CO [Prednisolone] | 0.982 | 0.96 | 0.971 | 0.994 | 0.976 | 0.995 | 0.995 | 0.998
O=C(O)CCNC(=O)c1ccc(/N=N/c2ccc(O)c(C(=O)O)c2)cc1 [Balsalazide disodium salt] | 1.03 | 1.03 | 1.05 | 1 | 1.02 | 1.08 | 0.996 | 1.02
